This passage reports activity change, negative = inhibition results from PubChem BioAssay AID504652 (National Center for Advancing Translational Sciences (NCATS), 2011).

The whole screen tested about 360,000 compounds, of which about 11,000 (3.1%) were called active. Only a selection was taken, and actives are over-represented in it overall. A number with no mark means an inactive call. Rule as the data show it: active = activity change below about -30%; inactive = the rest.
% is scaled to controls: 0 for no effect and ±100 for the full control effect.

The target in this experiment is D(1A) dopamine receptor (Homo sapiens) (UniProt P21728). The experiment in a line: Antagonist of Human D 1 Dopamine Receptor: qHTS. As to conditions: HEK293 TREx D1 cells, calcium flux, dopamine EC80; at 10 µM; active compounds read low. Summed up: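 Antagonism measured as reduced calcium response to an EC80 dopamine addition following 180 s compound pre-read; cells were inducible HEK293 Trex D1 plated overnight at 30 C, read kinetically at 1 cycle/sec.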
Chain of D(1A) dopamine receptor (Homo sapiens) (P21728 whole entry, looked up): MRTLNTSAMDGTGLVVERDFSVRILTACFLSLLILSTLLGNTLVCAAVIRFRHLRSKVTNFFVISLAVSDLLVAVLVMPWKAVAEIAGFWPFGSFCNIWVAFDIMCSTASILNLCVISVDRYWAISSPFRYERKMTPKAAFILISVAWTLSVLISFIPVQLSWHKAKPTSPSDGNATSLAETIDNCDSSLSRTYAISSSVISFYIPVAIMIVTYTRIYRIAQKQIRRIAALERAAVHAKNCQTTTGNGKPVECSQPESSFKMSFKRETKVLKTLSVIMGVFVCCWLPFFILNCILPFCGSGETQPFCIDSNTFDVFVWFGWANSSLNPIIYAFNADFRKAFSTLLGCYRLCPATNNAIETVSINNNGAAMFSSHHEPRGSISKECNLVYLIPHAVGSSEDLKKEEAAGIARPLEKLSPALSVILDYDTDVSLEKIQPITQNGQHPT
`Cc1ccc(C2CC(c3cccc(C)c3)n3nc(N)nc3N2)cc1` (centres undefined): the activity change, negative = inhibition was 9.87%.
Next, `CCOc1ccc2oc(=O)cc(CN3CCN(C(=O)c4ccc(F)cc4)CC3)c2c1`: -25%; `C#CCOCCOCCOCCNc1nc(N2CCN(C(=O)[C@H](CCC(=O)O)n3cc(C(N)CO)nn3)CC2)nc(N2CCN(C(=O)[C@H](Cc3ccc(O)cc3)n3cc(C(N)[C@H](C)CC)nn3)CC2)n1` (some centres undefined): -34.5% (active); `CCc1cccc(C)c1Nc1c(-c2ccc(N(C)C)cc2)nc2ncccn12`: 6.48%.
As to `CN(C)c1ccc(-n2cccc2/C=C2/SC(=Nc3ccc(F)cc3)NC2=O)cc1`, the activity change, negative = inhibition is -42.9% (active).
Take `Cc1ccc(C(=O)CS(C)(=O)=O)cc1`: the activity change, negative = inhibition was -33.3% (active).
On to `O=C(CCl)Nc1ccc(Sc2ccc(NC(=O)CCl)cc2)cc1`, for which the activity change, negative = inhibition is -33.1% (active).
Take `COc1cccc(NC(=O)Cn2c(=O)cc(C)c3c(C)nn(-c4cccc(F)c4)c32)c1`: the activity change, negative = inhibition was 11.7%.
Consider `CCc1cccc(NC(=O)CN(C)S(=O)(=O)c2ccc3[nH]c4c(c3c2)CCCC4)c1`, for which the activity change, negative = inhibition was -15.3%.
For the compound `CCOC(=O)C1CCN(c2nc3c(S(=O)(=O)c4ccc(CC)cc4)nnn3c3ccc(Cl)cc23)CC1`, the activity change, negative = inhibition was -7.85%.
Next, `COc1ccc(C2=NC(c3ccncc3)=Nc3ccc(Br)cc3N2)cc1`: -11.7%.
The value for `Cc1cc(OCC(=O)NC2CCN(C)CC2)ccc1[N+](=O)[O-]` was -13%; that for `O=C(Cn1c(-c2ccc(Cl)cc2)noc1=O)N1CCN(c2ccccc2F)CC1` was -13.7%; that for `Cn1nccc1C(=O)N1CCCC(C(=O)c2ccc(Oc3ccccc3)cc2)C1` (centres undefined) was -33% (active).
The value for `Cn1c(C(=O)Nc2cccc(C(F)(F)F)c2)cc2c(=O)n3ccccc3nc21` was -9.44%.
Take `Cc1cccc(OCC(=O)NCC(=O)N/N=C/c2ccc(N(C)C)cc2)c1`: the activity change, negative = inhibition was -31.7% (active).
Regarding `CCc1ccccc1NC(=O)N1CCC2(CC1)Oc1ccccc1C(=O)N2Cc1ccccc1F`, the activity change, negative = inhibition is -12.2%.
On to `Cc1ccc(C(=O)OCC(=O)N2CC(C)CC(C)C2)cc1S(=O)(=O)N1CCCCC1` (centres undefined), for which the activity change, negative = inhibition is -14.5%.
Consider `CN(C(=O)CSc1nc2ccccc2n1Cc1ccccc1C#N)c1ccccc1`, for which the activity change, negative = inhibition was 5.88%.
Next, `COc1cc(NC(=O)COc2ccccc2Cl)ccc1NC(=O)C(C)C`: 0.361%.
The value for `CCC(Cc1ccccc1)NS(=O)(=O)c1ccc2c(c1)NC(=O)CS2` (centres undefined) was -0.0752%; that for `COc1ccccc1/C=C/c1nc(C#N)c(NC(C)c2ccccc2)o1` (centres undefined) was 4.56%; that for `COc1ccc(C)cc1S(=O)(=O)Nc1cc2c3c(c1)CCC(=O)N3CCC2` was -35% (active).
The value for `Cc1ccc(-c2nc3ccccn3c2Nc2c(C)cccc2C)o1` was -2.58%; that for `CCCC12CN3CC(CCC)(CN(C1)C3c1c[nH]c3ccc(OC)cc13)C2=O` (centres undefined) was -7%; that for `NC(=O)C1(C(N)=O)OC1c1ccc(Cl)cc1Cl` (centres undefined) was -18.1%.
With `Cc1ccc(C(=O)Nc2sc(Cc3ccc4c(c3)OCO4)c(C)c2C(N)=O)cc1`, the activity change, negative = inhibition was 17.9%.
The value for `CCCS(=O)(=O)c1ncc(Cl)c(C(=O)Nc2scc(-c3ccccc3)c2C(=O)OCC)n1` was -10.7%.
Next, `Oc1c(Cl)cc(Cl)c(Cl)c1Cc1c(O)c(Cl)cc(Cl)c1Cl`: -41.7% (active).
`Cc1ccccc1CNC(=O)c1ccc(NC(=O)N2CCCCc3ccccc32)cc1`: the activity change, negative = inhibition is 12.4%.
The value for `Cc1cccc(NC(=O)Cn2c(C(F)(F)F)nc3ccccc32)c1C` was -9.8%.
Consider `COCCn1c(=O)[nH]c(=O)c2cc(C(=O)c3cc(OC)ccc3O)cnc21`, for which the activity change, negative = inhibition is 12.3%.
Next, `COc1ccc([C@H]2CC(=O)C=C(c3ccc(OC(F)(F)F)cc3)C2)cc1OC`: -5.99%; `O=c1cc(CSc2ncn[nH]2)[nH]c2ccc(F)cc12`: 10.4%; `COc1ccc(-n2c(SCC(=O)NCc3ccco3)nnc2-c2c[nH]c3ccccc23)cc1`: -90% (active).
The value for `COC(=O)c1ccccc1NS(=O)(=O)c1ccc2[nH]c(=O)[nH]c2c1` was 9.8%; that for `O=C(NCc1ccco1)c1nn2cccnc2c1Cl` was 15.7%; that for `Cc1cc(O)c(C(c2ccccc2)N2CCN(c3ccccc3F)CC2)c(=O)n1Cc1ccco1` (centres undefined) was -28.1%.
On to `CCC(CC)c1nnc(NC(=O)C2=COCCO2)s1`, for which the activity change, negative = inhibition is -42.7% (active).
Consider `CCc1nnc(NC(=O)c2ccc(S(=O)(=O)NC3CCCCC3)cc2)s1`, for which the activity change, negative = inhibition is 1.91%.
Consider `COc1c(O)ccc2c1CN1CCc3cc4c(cc3C1C2)OCO4` (centres undefined), for which the activity change, negative = inhibition is -67.5% (active).
Next, `COc1ccc(CNC(=O)COC(=O)c2c(C)nn(-c3ccccc3)c2C)cc1OC`: -26%; `Cc1ccc(-n2c(=O)c3cccnc3n2CC(=O)NCc2ccc(F)cc2)cc1C`: 4.39%; `Cc1ccc(NC(=O)C(Cc2ccccc2)NS(=O)(=O)c2ccc3c(c2)oc(=O)n3C)cc1C` (centres undefined): -42.8% (active).
Turning to `Cc1ccc(-c2nnc(Nc3ccc(OCC(N)=O)cc3)c3ccccc23)cc1S(=O)(=O)NCC1CCCO1` (centres undefined), the activity change, negative = inhibition is -11.9%.
The value for `Cc1cc2oc(C(=O)N(Cc3ccc(Cl)cc3)Cc3ccco3)c(C)c2cc1Cl` was -1.03%.
Take `CCN(CC)S(=O)(=O)c1ccc2c(c1)N(CC(=O)NCC(C)c1ccccc1)C(=O)CO2` (centres undefined): the activity change, negative = inhibition is 6.95%.
In the case of `COc1ccc(NC(=O)/C(Cl)=C(/Cl)S(=O)Cc2ccc(C)cc2)cn1` (centres undefined), the activity change, negative = inhibition is -37.4% (active).
Next, `CC(=O)Nc1ccc(NC(=O)C2CCCN(S(=O)(=O)c3ccc4c(c3)CCCC(=O)N4)C2)cc1` (centres undefined): 0.61%; `COc1ccc(/C=C/c2noc(-c3ccccc3O)n2)cc1OC`: 4.82%; `CC1Cc2ccccc2N1C(=O)CSc1nnc(-c2ccc(S(=O)(=O)N3CCCC3)cc2)n1C` (centres undefined): -5.59%.
As to `O=C(c1ccc(Cl)cc1)n1nc(-c2cccnc2)nc1NCc1ccc(F)cc1`, the activity change, negative = inhibition is -16.2%.
Next, `O=C(Nc1ccc2nc(SCCOc3ccccc3)sc2c1)c1ccco1`: -3.21%; `CCN(Cc1ccccc1)C(=O)Cc1ccc(OC)c(S(=O)(=O)N2CCOCC2)c1`: -8.6%; `O=C(NCc1ccncc1)c1cccc(NS(=O)(=O)c2ccc(F)c(F)c2)c1`: -6.23%.
Next, `COc1ccccc1Nc1c2c(nc3ccc(NC(=O)/C=C/c4cc(OC)c(OC)c(OC)c4)cc13)CCCC2`: 3.33%.
The value for `CCOC(=O)N1CCc2c(sc(NCc3cccc(F)c3)c2C(=O)Nc2ccccc2OCC)C1` was -17.6%.
As to `Cc1ccc2nc(COc3ccccc3NC(=O)Nc3ccc(F)c(Cl)c3)cc(=O)n2c1`, the activity change, negative = inhibition is -18.5%.
Next, `COc1cccc(/C=C2\Sc3ccc(C(=O)NCC4CCCO4)cc3N(C)C2=O)c1` (centres undefined): -38% (active); `Cc1c(Cl)cccc1NC(=O)C1CCCN(C(=O)c2cnn(-c3ccccc3)c2-n2cccc2)C1` (centres undefined): 7.6%.
The value for `CCOc1cccc2c1N[C@@H](c1ccc(C(=O)O)cc1)[C@H]1CC=C[C@@H]21` was -19.7%; that for `Cc1ccc(CCNC(=O)c2nnc(Cc3cccc(F)c3)o2)cc1` was -1.29%.
The value for `COc1ccc(-c2noc(CSc3nc4ccc(C)cc4[nH]3)n2)cc1` was -1.27%.
`Cc1ccc(-n2nnnc2CNC(=O)c2ccccc2C)cc1C`: the activity change, negative = inhibition is -3.19%.
Consider `CC(C)(C)NC(=O)NC(=O)COC(=O)Cc1ccc(Cl)cc1Cl`, for which the activity change, negative = inhibition is -36.3% (active).
Take `CCn1c(=O)c(=O)n(CC)c2cc(N3CCCCC3)c(NC(=O)c3cccc(F)c3)cc21`: the activity change, negative = inhibition was 4.44%.
For the compound `O=C(NC1CCN(Cc2ccccc2)CC1)c1ccc(Oc2cc(Cl)cc(Cl)c2)o1`, the activity change, negative = inhibition is -10.1%.
The value for `Cc1ccc(Cc2nc3ccccc3nc2SCC(=O)Nc2cccc(C(F)(F)F)c2)cc1` was -11.6%; that for `COc1cc(OC)c(NC(=O)c2cnc(N3CCCC3)nc2C)cc1Cl` was -35.8% (active).
On to `CCNC(=S)N(CCc1c(C)[nH]c2ccc(C)cc12)Cc1ccco1`, for which the activity change, negative = inhibition is -10.7%.
The value for `O=C(NCc1ccccc1Cl)c1cccn1-c1nnc(N2CCCCC2)s1` was -10.7%; that for `Cc1ccc2oc3c(c(=O)c2c1)C(c1ccc([N+](=O)[O-])cc1)N(CCCN1CCOCC1)C3=O` (centres undefined) was -8.02%; that for `COc1ccccc1NC(=O)CSc1oc(-c2ccco2)nc1S(=O)(=O)c1ccc(Br)cc1` was -50.6% (active).
With `C=C(C)CNc1cc(S(=O)(=O)N2CCOCC2)ccc1Oc1ccccc1`, the activity change, negative = inhibition is -20.5%.
`CCOc1cc(C)c(Cl)cc1S(=O)(=O)n1nnc2ccccc21`: the activity change, negative = inhibition is -41.9% (active).
Next, `CC1=C(C(=O)Nc2ccccc2Cl)C(c2cccs2)n2ncnc2N1` (centres undefined): 4.21%; `Cc1cc(Cl)c(S(=O)(=O)N(C)C)cc1OCC(N)=O`: 5.54%.
For `CCN(CC)S(=O)(=O)c1ccc(N2CCCC2)c(NS(=O)(=O)c2cccs2)c1`, the activity change, negative = inhibition was -40.2% (active).
Regarding `Cc1ccc2oc(=O)c3cnn(CC(=O)N4CCN(c5cccc(Cl)c5)CC4)c3c2c1`, the activity change, negative = inhibition was 4.75%.
On to `COc1ccc(-c2csc(-c3c(N)c(C(=O)c4ccc(OC)c(OC)c4)n4ccccc34)n2)cc1`, for which the activity change, negative = inhibition was -1.18%.
Next, `COC(=O)c1ccc(Nc2ncnc3sccc23)cc1`: -42.9% (active).
Consider `COc1ccc(CN2CCCC(N3CCc4ccccc4C3)C2)c(O)c1` (centres undefined), for which the activity change, negative = inhibition was -0.568%.
Next, `O=C1C=C(c2cc(C(F)(F)F)cc(C(F)(F)F)c2)C[C@@H](c2ccc3c(c2)OCO3)C1`: -12.8%; `Cn1c(=O)c2sccc2n2c(CCC(=O)NCc3ccccc3Cl)nnc12`: -4.17%.
In the case of `COc1ccc(CCN2C(=O)c3[nH]nc(-c4ccccc4O)c3C2c2ccc(C)cc2)cc1OC` (centres undefined), the activity change, negative = inhibition is -3.51%.
Next, `CCOC(=O)c1c(C)[nH]c(C)c1S(=O)(=O)N(C)CC(=O)N1CCN(c2ccccc2)CC1`: 1.35%; `COc1ccc(C2(Nc3cccc(F)c3)C(=O)c3ccccc3C2=O)cc1`: -16%.
With `Cc1cc(Cl)ccc1OCCCC(=O)NCc1ccccn1`, the activity change, negative = inhibition is -2.23%.
The value for `COc1ccc(N2CCN(C(=O)C3CCCN(C(=O)c4cc5sccc5n4C)C3)CC2)cc1` (centres undefined) was -16.9%.
